Experimental data reported in PubChem BioAssay AID1024 (Sanford-Burnham Center for Chemical Genomics, 2008).
About 1,400 (1.5%) of roughly 96,000 compounds were called active.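 Rule for the calls: active = activation factor of 2 or more for CYP2C9 at a 5 µM dose; inactive = the rest.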 This excerpt belongs to a sample that is enriched for actives.

Molecular target: Cytochrome P450 2C9 (Homo sapiens) (UniProt P11712)
Experiment: human CYP2C9 activators, primary screen, biochemical, luminescence (AID 1024);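 note: 0 = sulfaphenazole-blocked wells and 1 = vehicle-only wells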
Settings: recombinant CYP2C9, luciferin-H conversion, at 5 µM, stronger effect = higher value, factor 1 = untreated enzyme, 0 = blocked

Sequence of Cytochrome P450 2C9 (Homo sapiens) (P11712 whole entry, looked up): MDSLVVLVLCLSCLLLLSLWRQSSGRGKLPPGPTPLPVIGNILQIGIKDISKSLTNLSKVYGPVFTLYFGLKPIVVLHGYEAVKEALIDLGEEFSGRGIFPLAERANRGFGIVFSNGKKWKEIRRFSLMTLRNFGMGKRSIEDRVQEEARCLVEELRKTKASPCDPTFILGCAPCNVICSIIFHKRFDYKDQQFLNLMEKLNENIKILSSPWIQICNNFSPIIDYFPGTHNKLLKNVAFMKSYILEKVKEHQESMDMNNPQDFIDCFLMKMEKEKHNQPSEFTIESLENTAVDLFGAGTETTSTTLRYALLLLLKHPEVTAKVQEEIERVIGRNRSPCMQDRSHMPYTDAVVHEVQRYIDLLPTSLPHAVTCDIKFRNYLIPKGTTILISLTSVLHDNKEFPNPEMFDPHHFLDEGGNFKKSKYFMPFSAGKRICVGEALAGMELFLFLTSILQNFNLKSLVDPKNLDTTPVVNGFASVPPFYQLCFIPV

Compound | activation factor
COc1cccc(C(=O)Nc2ccc(N3CCCC3)cc2)c1 | 0.9 (inactive)
CCN(Cc1ccccc1)C(=O)CSc1nc(C)cc2c1C(=O)OC2 | 2.3 (active)
Cc1nc(SCC(=O)N2CC(=O)Nc3ccccc32)c2c(C)c(C)sc2n1 | 0.4 (inactive)
Cc1nc(C)c(C(=O)Nc2cccc(C)c2C)o1 | 1 (inactive)
CCOc1ccccc1NC(=O)CCN1CCN(S(=O)(=O)c2ccc(OC)cc2)CC1 | 0.6 (inactive)
Cc1nc2ccc(NC(=O)C(F)(F)F)cc2o1 | 1 (inactive)
CCOC(=O)N1CCN(CC(=O)n2c(C)c(C)c3ccccc32)CC1 | 2.3 (active)
Cc1cc2cc3c(cc2nc1SCC(=O)Nc1c(C)cccc1C)CCC3 | 0.4 (inactive)
O=S(=O)(NCc1ccccn1)c1ccc(F)cc1 | 1 (inactive)
O=C(CCCCn1c(=O)[nH]c2ccccc2c1=O)NCc1ccc2c(c1)OCO2 | 0.3 (inactive)
Cc1c(CCO)c(=O)[nH]n1C(=O)c1c(F)cccc1F | 1 (inactive)
CC(=O)N/C(=C/c1ccc(Cl)cc1)C(=O)NCCc1c[nH]c2ccccc12 | 2.7 (active)
Cc1ccc(NC(=O)C2CC(c3ccc(F)cc3)=NO2)cc1 (stereo unspecified) | 0.8 (inactive)
COc1ccc(OC)c(NC(=O)c2cnn(-c3ccccc3Cl)c2NC(=O)c2ccco2)c1 | 0.8 (inactive)
COc1ccccc1CNS(=O)(=O)c1ccc(C)cc1 | 2.6 (active)
Cc1nc2cc(NC(=O)CSc3nc4c(C)cccc4cc3C#N)ccc2s1 | 0.7 (inactive)
Cc1ccc(OC(=O)c2ccccc2C(=O)OCC(F)(F)C(F)F)cc1 | 0.2 (inactive)
Cc1cc(OCCOc2cccc3cccnc23)c(C)cc1Cl | 2.7 (active)
O=C(Nc1nnc(C2CC2)s1)c1ccccn1 | 1.3 (inactive)
COc1ccc2oc(=O)c(C(=O)O)cc2c1 | 1.1 (inactive)
CO/N=C/c1ccc(N2CCN(C(=O)c3cccc(Cl)c3)CC2)c([N+](=O)[O-])c1 | 0.9 (inactive)
Cc1ccc(CNC(=O)c2ccccc2CCc2ccccc2)cc1 | 0.7 (inactive)
COc1ccc(C(=O)N2CCc3cc(OC)c(OC)cc3C2c2cccc([N+](=O)[O-])c2)cc1 (stereo unspecified) | 0.4 (inactive)
CCc1cccc2c(C=C(C#N)C#N)cn(CC(=O)N3CCCCC3)c12 | 1 (inactive)
O=C(c1cc(-c2ccc(O)cc2)on1)N1CCCc2ccccc21 | 0.4 (inactive)
CCOC(=O)n1c(SCC(=O)N(CC)CC)nc2ccccc21 | 0.7 (inactive)

Compound | activation factor
Cc1c(C#N)c(NC(=O)c2ccccc2)n(Cc2ccccc2)c1C | 0.4 (inactive)
COc1ccc(N(CC(=O)N/N=C/c2cccs2)S(=O)(=O)c2ccc(OC)c(OC)c2)cc1 | 0.6 (inactive)
Nc1ccc(Oc2ccc(Cl)cc2)cc1 | 0.8 (inactive)
COc1cccc2cc(C(=O)N(C)C)c(=O)oc12 | 2 (active)
COc1ccc(C2CC(=O)n3c(nc4ccccc43)S2)cc1OC (stereo unspecified) | 0.9 (inactive)
O=C(CN1CCOCC1)Nc1ccc(NC(=O)CN2CCOCC2)c(Cl)c1 | 1 (inactive)
O=C1c2cccnc2C(=O)N1Cc1cccs1 | 0.9 (inactive)
Cc1onc(-c2c(Cl)cccc2Cl)c1C(=O)c1c[nH]c(C(=O)NC2CC2)c1 | 0.9 (inactive)
COc1ccccc1NC(=O)COc1ccc(C(=O)OCC(=O)N(C(C)C)C(C)C)cc1OC | 0.6 (inactive)
COc1ccc(NC(=O)CN2CCN(S(=O)(=O)c3ccc(F)cc3)CC2)cc1Cl | 0.8 (inactive)
CCOC(=O)c1c(NC(=O)c2ccc(N3CCOCC3)c([N+](=O)[O-])c2)sc(C)c1C | 0.9 (inactive)
CC(=O)Nc1ccc(S(=O)(=O)N2CCCC2C(=O)O)cc1 (stereo unspecified) | 1.1 (inactive)
COC(=O)c1ccc(NC(=O)c2ccco2)cc1 | 0.8 (inactive)
O=C(CCS(=O)(=O)c1cccc2nsnc12)N1CCN(c2ccccc2F)CC1 | 2.4 (active)
Cn1c(=O)cc(OCCCC(=O)N2CCN(Cc3ccc4c(c3)OCO4)CC2)c2ccccc21 | 0.9 (inactive)
COC(=O)c1sccc1NC(=O)c1csc2c1CCCC2 | 0.9 (inactive)
C=CCNC(=O)c1sc(SC)cc1-c1ccc(Cl)cc1 | 0.4 (inactive)
O=C(CSc1nc(C2CC2)nc2ccccc12)Nc1ccc2c(c1)OCCO2 | 0.6 (inactive)
O=C(NC1CCCCC1)C1CC(=O)N(CCc2ccccc2)C1 (stereo unspecified) | 1 (inactive)
Cc1ccc(S(=O)(=O)N(C)CC(=O)N2CCc3ccccc32)cc1 | 2.3 (active)
O=S(=O)(c1cccs1)N1CCc2ccccc2C1 | 3.1 (active)
COC(=O)Cc1cc(=O)oc2c(C)c(O)ccc12 | 1.2 (inactive)
CN=C1S/C(=C\c2ccc(Sc3ccc(Cl)cc3)o2)C(=O)N1C | 0.7 (inactive)
CCOC(=O)N1CCN(C(=O)c2n[nH]c(=O)c3ccccc23)CC1 | 1 (inactive)
COc1ccc(NC(=O)C2CCCN(S(=O)(=O)c3cccc4cccnc34)C2)cc1 (stereo unspecified) | 1.5 (inactive)
O=S(=O)(NCCOc1cccc2cccnc12)c1ccc(F)cc1 | 3.3 (active)

Compound | activation factor
COc1ccc(S(=O)(=O)N2CCC(C(=O)N3CCc4ccccc4C3)CC2)cc1OC | 0.5 (inactive)
COc1ccccc1NC(=O)c1ccc(C)s1 | 3.5 (active)
O=C(/C=C\NCC(=O)c1ccccc1)c1ccccc1 | 0.9 (inactive)
O=C(CN1CCOCC1)Nc1ccccc1 | 0.9 (inactive)
COc1ccc(S(=O)(=O)N2CCCCC2)cc1Br | 2.1 (active)
C=CCNC(=O)c1cc(-c2ccccc2O)on1 | 1.5 (inactive)
Cc1nn(C)c(Oc2ccccc2)c1CCNS(=O)(=O)c1ccc(F)cc1 | 0.5 (inactive)
CCOC(=O)C1CN(S(=O)(=O)c2ccc(F)cc2)C1 | 0.9 (inactive)
CCN(c1ccccc1)S(=O)(=O)c1cccc(C(=O)O)c1 | 0.7 (inactive)
CCC(C)NC(=O)c1c(N)n(/N=C/c2cccs2)c2nc3ccccc3nc12 (stereo unspecified) | 0.8 (inactive)
CC1(C)CC(=O)C2=C(C1)N=C1SCCC(=O)N1C2c1ccc(C(F)(F)F)cc1 (stereo unspecified) | 1.2 (inactive)
CCOC(=O)N1CCN(C(=O)c2cc3c(ccc4ccccc43)oc2=O)CC1 | 0.5 (inactive)
O=S(=O)(NCC1CCCO1)c1ccc2ccccc2c1 (stereo unspecified) | 3 (active)
O=C(NCc1cccs1)C1CCN(S(=O)(=O)c2ccc3c(c2)OCCO3)CC1 | 2.7 (active)
CCOc1ccccc1C(=O)NCCCn1ccnc1 | 0.3 (inactive)
COc1ccccc1-c1nnc(SCC(=O)N2CC(C)CC(C)C2)o1 (stereo unspecified) | 3.9 (active)
COc1ccc(-c2nc(-c3ccccc3)no2)c(OC)c1 | 1.1 (inactive)
O=c1c([N+](=O)[O-])cc(C(F)(F)F)cn1Cc1cccc(Cl)c1 | 0.8 (inactive)
Cc1cc(C)c2c(-n3cccc3)c(C(=O)NNS(=O)(=O)c3ccc(F)cc3)sc2n1 | 0 (inactive)
CC(C)(C)NS(=O)(=O)CC12CCC(CC1=O)C2(C)C (stereo unspecified) | 0.8 (inactive)
Cc1n[nH]c(=S)n1/N=C/c1ccc(Br)o1 | 1 (inactive)
Cc1cccc(-n2cnc(C(=O)Nc3cccnc3)c2)n1 | 0.1 (inactive)
COc1ccc(S(=O)(=O)Nc2ccc(S(=O)(=O)N3CCCCC3)cc2)cc1OC | 0.1 (inactive)
COc1ccccc1CNC(=O)C1CCCN(S(=O)(=O)c2cccc3cccnc23)C1 (stereo unspecified) | 2.9 (active)
Cc1nc(C)c(C(=O)Nc2ccc(C)c(F)c2)o1 | 1 (inactive)
Cc1ccsc1/C=C1\SC(N2CCOCC2)=NC1=O | 1.2 (inactive)

Compound | activation factor
Cn1nc([N+](=O)[O-])nc1Sc1ccc(C(C)(C)C)cc1 | 0.9 (inactive)
Cc1cc(C)nc(NC(=O)C(C)N2C(=O)c3ccccc3C2=O)n1 (stereo unspecified) | 1.2 (inactive)
COc1cc(C(=S)N2CCOCC2)cc(OC)c1OC(=O)c1cc([N+](=O)[O-])c(C)c([N+](=O)[O-])c1 | 0.9 (inactive)
CCN(CC)S(=O)(=O)c1ccc2c3c(cccc13)C(=O)S2 | 1.5 (inactive)
COc1ccc(CCNS(=O)(=O)c2ccc(F)cc2)cc1OC | 0.2 (inactive)
COc1cccc(NC(=O)c2ccccc2SC)c1 | 1 (inactive)
O=C(N/N=C/c1ccsc1)c1cc(O)cc(O)c1 | 0.9 (inactive)
CC(NC(=O)c1cc(-c2ccccc2)on1)c1ccccc1 (stereo unspecified) | 1.2 (inactive)
CSc1ccccc1NC(=O)c1cc(C2CC2)on1 | 2.4 (active)
CCOc1cc(N2CCOCC2)c(OCC)cc1NC(=O)COc1cccc2cccnc12 | 1 (inactive)
CC1CC(C)CN(S(=O)(=O)c2cccc(C(=O)N3C(=O)c4cccc(N)c4C3=O)c2)C1 (stereo unspecified) | 0.9 (inactive)
Cc1cccc(NC(=O)C2CCCN2S(=O)(=O)c2ccc(F)cc2)c1C (stereo unspecified) | 2.5 (active)
O=C(/C=C/c1ccccc1)c1ccoc1 | 0.8 (inactive)
Cc1csc(=NC(=O)c2ccccc2)n1CCO | 0.7 (inactive)
COc1ccc(Cl)cc1C(=O)NCc1cn(C)nc1C | 1 (inactive)
CCOc1ccccc1NC(=O)CCc1ccc(C)o1 | 2.8 (active)
CCCC(=O)Nc1nc2ccc(NC(=O)c3cccnc3)cc2s1 | 0.7 (inactive)
Cc1ccc(C(=O)OC2=CC(=O)CC(C)(C)C2)cc1 | 0.7 (inactive)
COc1ccc(Cl)cc1NC(=O)c1oc(C)nc1C | 2.7 (active)
CCN(CC)C(=O)CSc1nnc(-c2cccc(OC)c2)o1 | 1.6 (inactive)
CCN1CCN(c2ccc([N+](=O)[O-])cc2C(=O)c2ccc(Cl)cc2)CC1 | 1.6 (inactive)
COc1cccc(C(=O)c2cc3ccc(O)cc3oc2=O)c1 | 0.1 (inactive)
Cc1nn(-c2ccccn2)c2c1C(c1ccncc1)C1=C(CC(C)(C)CC1=O)N2 (stereo unspecified) | 0.2 (inactive)
